The source of these data is PubChem BioAssay AID1903 (Southern Research Specialized Biocontainment Screening …, 2009).

For orientation: inhibition means the relative decrease from the control value, in per cent.

SMILES strings stand for the structures. About 1,200 (0.39%) of roughly 310,000 compounds were called active. The rule behind the calls is not given here. Only a sample is shown. Potency and affinity values are given separately.

The target in the assay is Large T antigen (Simian virus 40) (UniProt P03070). The assay is described as follows: SV40 large T antigen inhibitors, biochemical (AID 1903). Conditions: SV40 large T antigen ATPase/helicase inhibition assay; at 20 µM; hits give high values.
Chain of Large T antigen (Simian virus 40) (P03070 whole entry, looked up): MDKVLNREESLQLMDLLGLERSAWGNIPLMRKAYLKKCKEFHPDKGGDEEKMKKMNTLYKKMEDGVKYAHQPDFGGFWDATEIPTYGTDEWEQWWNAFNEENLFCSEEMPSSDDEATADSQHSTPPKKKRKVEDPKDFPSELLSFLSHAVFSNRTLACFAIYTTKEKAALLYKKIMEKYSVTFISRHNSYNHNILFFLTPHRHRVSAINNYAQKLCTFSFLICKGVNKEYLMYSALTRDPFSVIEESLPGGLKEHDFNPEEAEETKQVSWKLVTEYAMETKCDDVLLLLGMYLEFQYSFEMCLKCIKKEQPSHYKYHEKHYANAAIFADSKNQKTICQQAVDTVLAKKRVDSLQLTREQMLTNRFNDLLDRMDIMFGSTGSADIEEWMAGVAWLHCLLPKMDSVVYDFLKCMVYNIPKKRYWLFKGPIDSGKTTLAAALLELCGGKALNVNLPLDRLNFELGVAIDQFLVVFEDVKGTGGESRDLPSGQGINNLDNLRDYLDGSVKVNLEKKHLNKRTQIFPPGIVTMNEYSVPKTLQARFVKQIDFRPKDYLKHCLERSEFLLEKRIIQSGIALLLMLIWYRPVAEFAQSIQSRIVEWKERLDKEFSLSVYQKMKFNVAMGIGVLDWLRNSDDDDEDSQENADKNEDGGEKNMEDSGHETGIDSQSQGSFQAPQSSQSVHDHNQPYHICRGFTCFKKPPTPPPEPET
`Cc1ccc(S(=O)(=O)n2nccc2-c2c(-c3ccc(Cl)cc3)noc2C)cc1`: the inhibition was 6.88% (inactive).
Turning to `O=C(O)c1ccc(NC(CSCc2ccc(F)cc2)C(=O)O)c([N+](=O)[O-])c1` (stereo not given), the inhibition was -4.05% (inactive).
Then `O=C(c1cc2ccccc2o1)N1CCC(N2CCC(C(=O)N3CCCC3)CC2)CC1`, with 5.34% (inactive); and `COc1ccc(/C=C2\SC(=S)N(NS(=O)(=O)c3ccccc3)C2=O)c(OC)c1`, with 11.9% (inactive); and `O=S(=O)(NCC1CCCO1)c1ccc(Cl)cc1` (stereo not given), with 1.99% (inactive).
For the compound `O=C(c1cc([N+](=O)[O-])ccc1N1CCCC1)N1CCCCC1`, the inhibition was 1.67% (inactive).
Then `Cc1cc(-n2c(C)cc(C(=O)CN3C(=O)NC4(CCCCCC4)C3=O)c2C)no1`, with -2.03% (inactive); and `CC1(C)CC(=O)C(C=Nc2ccc(N)cc2)=C(O)C1`, with 28.8% (inactive).
Then `O=C1CC(c2ccccc2)CC(O)=C1C=Nc1ccc(O)cc1` (stereo not given), with 30.3% (inactive); and `COc1ccc(N=CC2=C(O)CCCC2=O)cc1`, with 18.6% (inactive); and `O=C1CCCC(O)=C1C=Nc1cccc(C(F)(F)F)c1`, with 2.45% (inactive).
`CC1(C)CC(=O)C(C=Nc2ccccc2)=C(O)C1`: the inhibition is -6.01% (inactive).
Then `Oc1c(C=Nc2ccccc2)sc2ccccc12`, with 21.4% (inactive); and `CCOC(=O)c1cnc(-n2nc(C)cc2C)nc1NCc1ccc2c(c1)OCO2`, with 17.1% (inactive); and `Cc1ccc(C)c(NC(=O)c2cc(-c3ccccc3O)n[nH]2)c1`, with 3.34% (inactive).
Then `O=C(NC1CCCC1)C1CCN(C(=O)NCc2ccccc2)CC1`, with 8.69% (inactive); and `CC(=O)c1cc2c(cc1N(C(=O)c1ccco1)C(C(=O)NC1CCCC1)c1ccccc1F)OCO2` (stereo not given), with 1.47% (inactive).
Then `C/C(=N\NC(=O)c1cc(C)[nH]n1)c1ccc(-c2ccccc2)cc1`, with 5.47% (inactive); and `CC(C(=O)NC1CCCCC1)N1C(=O)C2C3C=CC(C3)C2C1=O` (stereo not given), with 3.95% (inactive).
Turning to `N#CC(C#N)=C1C=CC=CN1/C(=C\c1ccco1)C(=O)c1ccc(-c2ccccc2)cc1`, the inhibition is 28.2% (inactive).
Then `N#CC(C#N)=C1C=CC=CN1/C(=C\c1ccccc1)C(=O)c1cccs1`, with 4.44% (inactive); and `COCCN(CCOC)S(=O)(=O)c1ccc(C(=O)NC2CCN(Cc3ccccc3)CC2)cc1`, with 4.79% (inactive); and `CCOC(=O)N1CCN(Cc2cccs2)CC1`, with 5.2% (inactive).
As to `O=C(O)[C@H](O)[C@@H](O)C(=O)O`, the inhibition was 3.59% (inactive).
With `O=C(O)[C@@H](O)[C@H](O)C(=O)O`, the inhibition was 16.5% (inactive).
Under `Cc1c(O)ccc2c(=O)c(-c3nncn3-c3ccccc3)coc12` stands 2.48% (inactive); under `CSc1ccc(-c2nc(O)c3cnccn23)cc1`, 27.6% (inactive).
Under `COC(=O)c1ccc(-c2nc(O)c3cnccn23)cc1` stands 4.33% (inactive).
Under `O=C(NNC(=O)c1ccc(O)cc1O)c1ccc(-c2ccccc2)cc1` stands 3.4% (inactive).
As for `OCC1CCCN(C(=S)Nc2ccc(Oc3ccccc3)cc2)C1` (stereo not given), the inhibition was 5.94% (inactive).
Regarding `CC1CCCN(C(=S)Nc2ccc(Nc3ccccc3)cc2)C1` (stereo not given), the inhibition was 14.1% (inactive).
Then `CN1CCN(c2nc3c(c(=O)n(C)c(=O)n3C)n2Cc2ccc(Cl)cc2)CC1`, with 3.78% (inactive); and `CC(C)Sc1nc2c(c(=O)n(C)c(=O)n2C)n1Cc1ccc(Cl)cc1`, with 3.02% (inactive).
As for `O=C(CCN1CCN(c2ccc(Cl)cc2)CC1)Nc1nccs1`, the inhibition was 17.1% (inactive).
Under `COC(=O)c1ccc(CN2CCC(n3nccc3NC(=O)C3CCCC3)CC2)cc1` stands 20% (inactive); under `O=C(COC(=O)C1(c2ccccc2)CC1)NNC(=O)c1ccccc1`, 11.2% (inactive); under `COc1cc(C=O)ccc1OCCOCCOc1cc(C)ccc1Cl`, 10.5% (inactive).
For the compound `O=C(c1ccc(-c2ccc([N+](=O)[O-])cc2)o1)N1CCCCC1`, the inhibition was 9.33% (inactive).
Under `O=C(O)c1cc(-c2ccc(/C=C3/SC(=S)N(Cc4ccccc4)C3=O)o2)ccc1Cl` stands 24.7% (inactive).
Then `C#CCN1C(=O)S/C(=C\c2ccc(-c3ccc(Cl)c(C(=O)O)c3)o2)C1=O`, with 11.9% (inactive); and `CCOC(=O)CN1C(=O)S/C(=C\c2ccc(-c3ccc(C(=O)O)c(Cl)c3)o2)C1=O`, with 17% (inactive).
Then `O=C(O)c1cc(-c2ccc(/C=C3\NC(=O)N(c4ccc(Cl)cc4)C3=O)o2)ccc1Cl`, with 31.3% (inactive); and `Cc1ccc(N2NC(=O)/C(=C/c3ccc(-c4ccc(Cl)c(C(=O)O)c4)o3)C2=O)cc1C`, with 33.6% (inactive).
Take `Cc1ccc(N2NC(=O)/C(=C/c3ccc(-c4ccc(Cl)c(C(=O)O)c4)o3)C2=O)cc1`: the inhibition is 14.8% (inactive).
Under `O=C(CCN1C(=O)C2CC=C(Cl)CC2C1=O)Nc1ccccc1O` (stereo not given) stands 3.99% (inactive).
For `C/C(=N\Nc1ccc(C(=O)O)cc1)c1ccc(S(=O)(=O)NCc2ccco2)cc1`, the inhibition is 11% (inactive).
Then `CCc1cccc(C)c1NC(=O)c1ccc2c(c1)CCN2S(C)(=O)=O`, with 1.63% (inactive).
Under `Nc1ccc2c(c1)C(=O)c1ccccc1C2=O` stands 7.9% (inactive).
Then `Nc1ccc2c(c1)Cc1cc([N+](=O)[O-])ccc1-2`, with 7.98% (inactive).
Regarding `CC(=O)N1CCN(C(=O)CSc2nc3c(cnn3-c3ccccc3)c(=O)[nH]2)CC1`, the inhibition is 2.65% (inactive).
Then `Cc1cccc2cc(CN(CCCN3CCOCC3)Cc3nnnn3C(C)(C)C)c(=O)[nH]c12`, with 10% (inactive); and `O=C(Nc1ccccc1Cl)N1CCSc2ccccc21`, with 5.32% (inactive).
On to `COCCCn1c(=O)c2ccccc2c2ccccc2c1=O`, for which the inhibition was -0.58% (inactive).
Under `CCCn1c(=O)c2ccccc2n2c(SCC(=O)c3ccccc3)nnc12` stands 16.8% (inactive); under `Cc1nnc2n(-c3ccccc3)c(=O)c3ccccc3n12`, -1.7% (inactive).
Under `CCCCCn1c(=O)c2ccccc2n2c(CCl)nnc12` stands 15.8% (inactive).
Under `CCCCn1c(=O)c2ccccc2c2ccccc2c1=O` stands 3.41% (inactive); under `COc1cccc(-n2c(SCC(N)=O)nc3ccccc3c2=O)c1`, 4.09% (inactive); under `CCCn1c(=O)c2ccccc2n2c(SCC(N)=O)nnc12`, 9.05% (inactive).
With `COCCCn1c(=O)c2ccccc2n(Cc2ccccc2)c1=O`, the inhibition was 7.67% (inactive).
